# Test results: the supplement of paper PMC11732987, “Enantioselective OTUD7B fragment discovery through chemoproteomics screening and high-throughput optimisation” (Communications Chemistry, 2025)
# Unmarked numbers belong to inactive results.
# Tests used:
# Assay in all cases: log2 ratio of Biotin-Ahx-Ub-VS probe labelling (fragment/DMSO); higher = less target engagement (more negative = stronger competition), active = hit call of the paper (q ≤ 0.05, log2 ratio ≤ -1)
# Details in all cases: compound concentration: 200 uM; treatment time: 3 h
# [1] = molecular target: USP34 (UniProt Q70CQ2)
# Chain of USP34 (Q70CQ2 whole entry, the tested form may be a part): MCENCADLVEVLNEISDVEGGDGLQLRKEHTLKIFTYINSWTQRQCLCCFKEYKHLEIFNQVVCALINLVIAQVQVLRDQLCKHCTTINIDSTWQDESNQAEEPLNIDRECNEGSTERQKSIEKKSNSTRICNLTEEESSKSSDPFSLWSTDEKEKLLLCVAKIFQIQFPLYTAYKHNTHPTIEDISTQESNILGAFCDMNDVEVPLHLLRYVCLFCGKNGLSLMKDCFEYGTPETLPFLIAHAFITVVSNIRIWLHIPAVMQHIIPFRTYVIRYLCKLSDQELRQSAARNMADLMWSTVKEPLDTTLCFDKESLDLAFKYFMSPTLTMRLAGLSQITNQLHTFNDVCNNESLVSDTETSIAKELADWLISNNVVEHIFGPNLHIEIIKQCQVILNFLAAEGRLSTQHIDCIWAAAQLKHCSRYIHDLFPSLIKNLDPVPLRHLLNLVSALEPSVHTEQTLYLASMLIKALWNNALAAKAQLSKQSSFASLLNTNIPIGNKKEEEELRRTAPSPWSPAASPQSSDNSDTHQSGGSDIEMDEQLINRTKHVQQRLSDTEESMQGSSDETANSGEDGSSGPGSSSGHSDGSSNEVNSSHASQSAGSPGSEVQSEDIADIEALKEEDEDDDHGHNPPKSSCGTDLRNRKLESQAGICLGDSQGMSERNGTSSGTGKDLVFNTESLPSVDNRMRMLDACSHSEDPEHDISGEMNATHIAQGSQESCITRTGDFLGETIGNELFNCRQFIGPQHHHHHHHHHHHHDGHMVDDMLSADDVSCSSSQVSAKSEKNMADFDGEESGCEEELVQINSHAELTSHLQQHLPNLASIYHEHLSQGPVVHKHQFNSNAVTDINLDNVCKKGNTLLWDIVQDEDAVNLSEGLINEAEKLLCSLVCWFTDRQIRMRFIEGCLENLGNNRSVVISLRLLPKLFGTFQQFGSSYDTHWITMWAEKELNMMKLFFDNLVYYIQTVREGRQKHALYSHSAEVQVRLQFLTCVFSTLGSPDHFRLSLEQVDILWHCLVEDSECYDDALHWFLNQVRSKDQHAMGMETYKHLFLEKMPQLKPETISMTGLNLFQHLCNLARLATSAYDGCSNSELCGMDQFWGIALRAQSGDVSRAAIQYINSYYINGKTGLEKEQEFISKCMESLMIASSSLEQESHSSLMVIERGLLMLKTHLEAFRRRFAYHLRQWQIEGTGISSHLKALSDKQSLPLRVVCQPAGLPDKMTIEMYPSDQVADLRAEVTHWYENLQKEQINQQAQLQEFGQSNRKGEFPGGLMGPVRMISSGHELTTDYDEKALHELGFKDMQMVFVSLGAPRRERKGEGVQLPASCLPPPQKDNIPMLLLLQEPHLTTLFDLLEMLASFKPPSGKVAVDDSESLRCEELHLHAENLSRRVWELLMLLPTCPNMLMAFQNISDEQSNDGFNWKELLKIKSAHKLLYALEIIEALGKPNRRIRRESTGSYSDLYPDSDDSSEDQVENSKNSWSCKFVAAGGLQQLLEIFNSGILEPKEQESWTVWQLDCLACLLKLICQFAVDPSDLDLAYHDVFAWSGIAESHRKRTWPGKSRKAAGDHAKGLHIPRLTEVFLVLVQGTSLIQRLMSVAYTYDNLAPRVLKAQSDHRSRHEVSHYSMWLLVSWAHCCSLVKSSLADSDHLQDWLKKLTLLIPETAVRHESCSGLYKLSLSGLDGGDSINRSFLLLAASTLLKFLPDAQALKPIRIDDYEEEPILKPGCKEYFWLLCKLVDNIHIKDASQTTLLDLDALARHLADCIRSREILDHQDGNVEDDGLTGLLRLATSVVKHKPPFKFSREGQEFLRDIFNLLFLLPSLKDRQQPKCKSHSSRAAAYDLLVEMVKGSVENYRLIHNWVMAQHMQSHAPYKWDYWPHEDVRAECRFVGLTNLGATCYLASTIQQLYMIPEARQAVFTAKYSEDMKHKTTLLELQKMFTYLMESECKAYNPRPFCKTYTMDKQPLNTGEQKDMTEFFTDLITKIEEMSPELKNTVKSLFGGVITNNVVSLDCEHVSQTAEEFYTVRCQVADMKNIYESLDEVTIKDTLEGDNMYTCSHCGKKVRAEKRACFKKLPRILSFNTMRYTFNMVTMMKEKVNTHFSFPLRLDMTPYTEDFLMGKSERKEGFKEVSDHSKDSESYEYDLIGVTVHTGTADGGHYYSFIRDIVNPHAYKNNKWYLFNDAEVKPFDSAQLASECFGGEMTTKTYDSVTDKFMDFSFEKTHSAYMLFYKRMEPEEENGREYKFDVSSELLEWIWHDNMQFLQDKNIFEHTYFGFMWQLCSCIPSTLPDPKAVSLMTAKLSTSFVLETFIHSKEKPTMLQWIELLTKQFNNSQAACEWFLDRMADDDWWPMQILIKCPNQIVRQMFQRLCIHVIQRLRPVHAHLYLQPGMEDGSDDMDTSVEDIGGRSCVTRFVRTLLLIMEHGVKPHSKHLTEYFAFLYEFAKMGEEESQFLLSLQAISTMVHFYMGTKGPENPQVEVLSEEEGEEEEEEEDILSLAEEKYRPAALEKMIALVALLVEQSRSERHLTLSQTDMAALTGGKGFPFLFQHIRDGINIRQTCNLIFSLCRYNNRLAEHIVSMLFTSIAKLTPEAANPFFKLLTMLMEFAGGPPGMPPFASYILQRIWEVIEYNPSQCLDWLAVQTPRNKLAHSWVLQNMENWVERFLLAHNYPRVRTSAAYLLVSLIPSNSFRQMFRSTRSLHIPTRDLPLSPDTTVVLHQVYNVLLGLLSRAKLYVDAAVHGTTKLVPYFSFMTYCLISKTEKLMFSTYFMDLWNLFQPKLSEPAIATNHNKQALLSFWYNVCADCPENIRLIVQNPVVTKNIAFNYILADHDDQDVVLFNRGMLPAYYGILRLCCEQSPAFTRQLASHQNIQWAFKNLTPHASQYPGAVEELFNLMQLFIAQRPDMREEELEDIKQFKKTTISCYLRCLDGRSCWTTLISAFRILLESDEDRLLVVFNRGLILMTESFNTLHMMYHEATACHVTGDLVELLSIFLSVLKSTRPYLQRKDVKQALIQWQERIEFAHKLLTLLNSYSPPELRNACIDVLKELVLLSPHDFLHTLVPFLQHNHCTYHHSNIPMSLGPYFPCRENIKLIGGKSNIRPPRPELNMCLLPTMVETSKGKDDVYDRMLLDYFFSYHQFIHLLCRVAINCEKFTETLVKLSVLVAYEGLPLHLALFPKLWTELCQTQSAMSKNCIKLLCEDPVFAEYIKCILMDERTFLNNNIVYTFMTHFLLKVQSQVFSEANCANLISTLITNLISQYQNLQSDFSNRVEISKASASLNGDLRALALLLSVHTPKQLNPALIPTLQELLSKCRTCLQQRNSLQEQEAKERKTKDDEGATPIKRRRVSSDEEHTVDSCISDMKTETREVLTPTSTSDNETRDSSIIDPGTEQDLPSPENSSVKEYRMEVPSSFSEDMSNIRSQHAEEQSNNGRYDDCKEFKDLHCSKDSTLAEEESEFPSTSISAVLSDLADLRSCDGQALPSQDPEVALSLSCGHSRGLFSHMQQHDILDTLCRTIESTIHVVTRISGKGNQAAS
# How it was run: (§1)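 The table lists average log2 ratios of fragment over vehicle, from an unpaired t-test on global-median-normalised Spectronaut label-free quantities. Proteins with ≥2 unique peptides were used. Samples were HEK293T lysate (495 µg) treated in triplicate with fragment at 200 µM or vehicle for 3 h, then with Biotin-Ahx-Ub-VS (0.5 µM final) for 1 h, with labelled DUBs NeutrAvidin-enriched and run by diaPASEF LC-MS/MS.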
# [2] = molecular target: T1, USP36 (UniProt Q9P275)
# T1 sequence (whole entry): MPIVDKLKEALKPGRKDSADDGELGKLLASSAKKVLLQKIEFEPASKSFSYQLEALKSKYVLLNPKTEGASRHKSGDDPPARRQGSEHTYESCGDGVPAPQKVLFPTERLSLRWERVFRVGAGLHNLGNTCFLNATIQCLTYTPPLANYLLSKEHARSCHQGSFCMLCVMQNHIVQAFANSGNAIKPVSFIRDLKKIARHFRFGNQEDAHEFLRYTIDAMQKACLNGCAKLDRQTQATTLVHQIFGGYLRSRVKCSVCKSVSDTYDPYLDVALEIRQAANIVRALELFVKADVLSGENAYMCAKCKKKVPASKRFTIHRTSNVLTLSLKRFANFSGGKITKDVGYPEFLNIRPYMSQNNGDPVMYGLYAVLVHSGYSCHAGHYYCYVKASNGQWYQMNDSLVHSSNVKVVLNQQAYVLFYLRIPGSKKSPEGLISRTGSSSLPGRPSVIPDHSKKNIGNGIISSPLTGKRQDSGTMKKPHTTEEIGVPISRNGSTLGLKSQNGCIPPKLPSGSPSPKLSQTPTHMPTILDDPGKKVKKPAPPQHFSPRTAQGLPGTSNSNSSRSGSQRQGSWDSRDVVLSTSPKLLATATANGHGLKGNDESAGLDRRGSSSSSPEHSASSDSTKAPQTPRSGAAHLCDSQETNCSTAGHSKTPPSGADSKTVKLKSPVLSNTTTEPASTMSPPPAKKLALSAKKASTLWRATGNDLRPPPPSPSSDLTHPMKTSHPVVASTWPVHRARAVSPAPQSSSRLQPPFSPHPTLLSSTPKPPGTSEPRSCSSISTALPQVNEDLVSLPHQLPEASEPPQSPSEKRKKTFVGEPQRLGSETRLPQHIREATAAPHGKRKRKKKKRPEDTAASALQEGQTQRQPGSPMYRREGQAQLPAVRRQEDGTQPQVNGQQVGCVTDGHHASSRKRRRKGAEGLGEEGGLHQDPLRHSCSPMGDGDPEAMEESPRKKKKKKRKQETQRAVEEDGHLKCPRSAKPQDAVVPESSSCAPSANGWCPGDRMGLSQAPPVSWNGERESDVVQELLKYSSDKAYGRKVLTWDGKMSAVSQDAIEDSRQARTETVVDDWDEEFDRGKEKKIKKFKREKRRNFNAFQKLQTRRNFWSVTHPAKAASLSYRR
# How it was run: as §1
# [3] = molecular target: T2, USP38 (UniProt Q8NB14)
# T2 sequence (whole entry): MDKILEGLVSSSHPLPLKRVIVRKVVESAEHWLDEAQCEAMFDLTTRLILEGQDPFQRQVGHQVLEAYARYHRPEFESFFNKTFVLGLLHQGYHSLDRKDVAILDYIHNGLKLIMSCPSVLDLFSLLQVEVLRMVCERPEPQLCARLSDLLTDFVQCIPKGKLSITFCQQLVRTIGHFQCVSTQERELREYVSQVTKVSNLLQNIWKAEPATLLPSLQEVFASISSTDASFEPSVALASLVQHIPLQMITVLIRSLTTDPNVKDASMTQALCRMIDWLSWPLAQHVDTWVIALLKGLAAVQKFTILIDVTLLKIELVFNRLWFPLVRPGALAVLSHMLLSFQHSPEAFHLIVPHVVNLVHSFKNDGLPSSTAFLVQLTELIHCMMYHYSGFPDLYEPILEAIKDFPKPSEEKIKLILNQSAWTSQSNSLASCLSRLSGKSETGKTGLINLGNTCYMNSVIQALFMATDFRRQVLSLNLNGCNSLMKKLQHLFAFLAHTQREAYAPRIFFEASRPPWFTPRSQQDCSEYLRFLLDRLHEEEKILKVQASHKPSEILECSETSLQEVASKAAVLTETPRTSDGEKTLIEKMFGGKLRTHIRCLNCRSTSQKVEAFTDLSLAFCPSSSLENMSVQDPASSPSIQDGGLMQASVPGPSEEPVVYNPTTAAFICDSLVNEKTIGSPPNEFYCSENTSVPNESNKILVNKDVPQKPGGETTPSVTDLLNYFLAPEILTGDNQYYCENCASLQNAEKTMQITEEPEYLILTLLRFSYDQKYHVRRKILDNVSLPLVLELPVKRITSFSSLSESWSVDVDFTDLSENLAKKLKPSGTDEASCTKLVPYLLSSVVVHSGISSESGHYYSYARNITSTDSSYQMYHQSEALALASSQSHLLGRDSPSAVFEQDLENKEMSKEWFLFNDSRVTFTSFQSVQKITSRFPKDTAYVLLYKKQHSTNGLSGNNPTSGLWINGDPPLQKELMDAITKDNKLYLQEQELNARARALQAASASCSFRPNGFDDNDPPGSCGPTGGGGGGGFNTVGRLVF
# How it was run: as §1
# [4] = molecular target: T3, USP39 (UniProt Q53GS9)
# T3 sequence (whole entry): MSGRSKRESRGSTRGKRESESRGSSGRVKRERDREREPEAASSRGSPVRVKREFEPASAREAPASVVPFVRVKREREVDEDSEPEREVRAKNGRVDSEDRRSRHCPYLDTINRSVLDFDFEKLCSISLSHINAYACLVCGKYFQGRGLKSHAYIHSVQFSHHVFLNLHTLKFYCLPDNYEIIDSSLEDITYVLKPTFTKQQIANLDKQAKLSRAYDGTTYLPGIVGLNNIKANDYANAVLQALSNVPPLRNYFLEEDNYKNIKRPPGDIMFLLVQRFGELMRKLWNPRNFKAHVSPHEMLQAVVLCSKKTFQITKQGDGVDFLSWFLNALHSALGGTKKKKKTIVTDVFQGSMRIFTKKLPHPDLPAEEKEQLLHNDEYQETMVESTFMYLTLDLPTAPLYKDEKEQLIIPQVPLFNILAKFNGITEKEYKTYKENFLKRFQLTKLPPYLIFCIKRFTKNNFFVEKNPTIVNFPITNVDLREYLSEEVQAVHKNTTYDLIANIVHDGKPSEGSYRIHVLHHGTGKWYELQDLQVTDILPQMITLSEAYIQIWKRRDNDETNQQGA
# How it was run: as §1
# [5] = molecular target: T4, USP4 (UniProt Q13107)
# T4 sequence (whole entry): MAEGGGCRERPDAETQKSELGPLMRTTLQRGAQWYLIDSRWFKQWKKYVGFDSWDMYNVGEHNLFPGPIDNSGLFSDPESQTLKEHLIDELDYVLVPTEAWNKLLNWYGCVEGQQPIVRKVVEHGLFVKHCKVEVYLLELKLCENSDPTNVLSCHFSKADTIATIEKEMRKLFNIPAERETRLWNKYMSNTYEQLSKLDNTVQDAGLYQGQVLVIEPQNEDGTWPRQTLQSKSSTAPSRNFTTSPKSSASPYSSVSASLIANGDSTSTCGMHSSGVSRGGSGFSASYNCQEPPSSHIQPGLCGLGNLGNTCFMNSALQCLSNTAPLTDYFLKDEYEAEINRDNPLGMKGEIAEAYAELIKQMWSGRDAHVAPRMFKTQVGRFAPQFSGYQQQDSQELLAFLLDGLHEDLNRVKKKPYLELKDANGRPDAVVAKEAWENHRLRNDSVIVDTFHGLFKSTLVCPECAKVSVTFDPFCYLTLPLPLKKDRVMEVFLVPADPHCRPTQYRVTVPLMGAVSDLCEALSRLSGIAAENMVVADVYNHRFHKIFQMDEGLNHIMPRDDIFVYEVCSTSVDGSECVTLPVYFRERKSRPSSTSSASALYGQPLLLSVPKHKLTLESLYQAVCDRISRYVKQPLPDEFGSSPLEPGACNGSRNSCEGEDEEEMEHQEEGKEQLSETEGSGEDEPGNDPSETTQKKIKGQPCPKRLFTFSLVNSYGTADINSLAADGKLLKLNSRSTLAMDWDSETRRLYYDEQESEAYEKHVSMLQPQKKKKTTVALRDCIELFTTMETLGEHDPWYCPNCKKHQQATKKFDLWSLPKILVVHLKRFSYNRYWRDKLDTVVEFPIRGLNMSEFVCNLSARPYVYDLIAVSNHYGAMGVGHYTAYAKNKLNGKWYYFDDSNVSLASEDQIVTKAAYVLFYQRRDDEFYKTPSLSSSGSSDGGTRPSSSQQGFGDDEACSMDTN
# How it was run: as §1
structure (smiles),measurement,setting,value
O=C(CCl)N1CCN(C(=O)N2CCCCC2)CC1,log2 ratio of Biotin-Ahx-Ub-VS probe labelling,[1],-0.512
same,log2 ratio of Biotin-Ahx-Ub-VS probe labelling,[2],-0.269
same,log2 ratio of Biotin-Ahx-Ub-VS probe labelling,[3],-1.04 (active)
same,log2 ratio of Biotin-Ahx-Ub-VS probe labelling,[4],-0.223
same,log2 ratio of Biotin-Ahx-Ub-VS probe labelling,[5],-1.05 (active)
